Results on twelve molecules are retold here after PubChem BioAssay.

The nature of assay [1]: HepG2 liver cancer cell viability effects, profiling panel, resazurin fluorescence, 24 h, PK04 Diversity Set (AID 1172). Also: test concentration not given here. As to conditions: higher = more signal. Background: Alamar Blue is a resazurin reagent that responds to reducing activity.
Assay [2] in a line: basal S. cerevisiae growth modulation, no modifier, primary screen, OD600, strain BY4716, 24 h, basal condition (AID 1173). The settings on record: OD600, 24 h, higher = more signal, called active from +8 up or from −8 down.
Assay [3] in a line: MM1S myeloma cell viability, profiling panel, resazurin fluorescence, basal, 24 h, PK04 Diversity Set (AID 1174). Also: test concentration not given here. As to conditions: higher = more signal, called active from +8 up or from −8 down.
Assay [4] addresses Dihydroorotate dehydrogenase (quinone), mitochondrial (Plasmodium falciparum (isolate 3D7)) (UniProt Q08210). As to the kind of experiment: PfDHODH enzyme inhibitors, primary screen, biochemical, C-terminal His tag, absorbance 600 nm (AID 1175).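 Also: recombinant parasite enzyme with a five histidine tag at its C terminus; test concentration not given here.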 As to conditions: DCIP absorbance 600 nm, higher = more signal, called active from +8 up or from −8 down.
The nature of assay [5]: P. aeruginosa biofilm formation inhibitors, primary screen, strain PAO1, LB-PBS medium, absorbance 600 nm (AID 1176). Also: test concentration not given here. The settings on record: P. aeruginosa PAO1 growth/biofilm, A600, 12 h; higher = more signal.
Assay [6] in a line: S. cerevisiae RM11-1a growth modifiers, primary screen, strain RM11-1a, OD600, basal, 24 h (AID 1177).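 Also: cultures grown under basal conditions with no added stressor; test concentration not given here.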 The settings on record: OD600, 24 h, higher = more signal, called active from +8 up or from −8 down.
Assay [7] in a line: E. coli acrAB mutant growth effects, primary screen, E. coli filamentation inducers, strain DRC39, OD650, 24 h (AID 1178).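 Also: growth measured as culture turbidity by optical density at 650 nm; test concentration not given here.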 The settings on record: higher = more signal, called active from +8 up or from −8 down.
The nature of assay [8]: E. coli acrAB mutant growth effects, primary screen, E. coli filamentation inducers, strain DRC39, OD650, 48 h (AID 1179).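 Also: screen aims at cell division blockers that make cells filament.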 The settings on record: E. coli DRC39 delta-acrAB growth, higher = more signal, called active from +8 up or from −8 down.
Assay [9] in a line: RPMI8226 myeloma cell viability, profiling panel, resazurin fluorescence, basal, 24 h, PK04 Diversity Set (AID 1180).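 Also: RPMI8826 multiple myeloma cell line at 5000 cells per well; test concentration not given here.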 As to conditions: higher = more signal.
Assay [10] has as its target E3 ubiquitin-protein ligase XIAP (Homo sapiens) (UniProt P98170). Kind of assay: XIAP binders, primary screen, biophysical, small-molecule microarray, fluorescence 635 nm (AID 1181).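 Also: score merges 667 nm emission and signal to noise over triplicate slides.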 The settings on record: small-molecule microarray binding, higher = more signal.

Structures are written as SMILES. Active and inactive are the calls of the source. Unless noted, no rule for the calls is given here.

Dihydroorotate dehydrogenase (quinone), mitochondrial (Plasmodium falciparum (isolate 3D7)), sequence (Q08210 whole entry, looked up): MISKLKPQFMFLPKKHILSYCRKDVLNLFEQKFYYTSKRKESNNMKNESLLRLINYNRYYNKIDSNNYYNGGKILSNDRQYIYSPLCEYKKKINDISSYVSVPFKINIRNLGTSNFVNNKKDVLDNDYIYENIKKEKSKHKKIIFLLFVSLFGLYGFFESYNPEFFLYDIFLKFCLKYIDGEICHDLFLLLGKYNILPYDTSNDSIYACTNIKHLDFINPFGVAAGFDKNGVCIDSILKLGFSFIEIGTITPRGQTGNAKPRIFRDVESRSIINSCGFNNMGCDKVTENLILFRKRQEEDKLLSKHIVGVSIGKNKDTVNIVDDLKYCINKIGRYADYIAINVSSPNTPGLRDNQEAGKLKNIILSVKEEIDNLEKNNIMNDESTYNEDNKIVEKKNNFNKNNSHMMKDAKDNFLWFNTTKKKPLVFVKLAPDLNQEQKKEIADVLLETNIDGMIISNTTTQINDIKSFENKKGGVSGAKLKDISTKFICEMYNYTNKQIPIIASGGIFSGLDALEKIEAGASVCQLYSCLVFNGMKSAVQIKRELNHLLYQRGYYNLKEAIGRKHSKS
E3 ubiquitin-protein ligase XIAP (Homo sapiens), sequence (P98170 whole entry, looked up): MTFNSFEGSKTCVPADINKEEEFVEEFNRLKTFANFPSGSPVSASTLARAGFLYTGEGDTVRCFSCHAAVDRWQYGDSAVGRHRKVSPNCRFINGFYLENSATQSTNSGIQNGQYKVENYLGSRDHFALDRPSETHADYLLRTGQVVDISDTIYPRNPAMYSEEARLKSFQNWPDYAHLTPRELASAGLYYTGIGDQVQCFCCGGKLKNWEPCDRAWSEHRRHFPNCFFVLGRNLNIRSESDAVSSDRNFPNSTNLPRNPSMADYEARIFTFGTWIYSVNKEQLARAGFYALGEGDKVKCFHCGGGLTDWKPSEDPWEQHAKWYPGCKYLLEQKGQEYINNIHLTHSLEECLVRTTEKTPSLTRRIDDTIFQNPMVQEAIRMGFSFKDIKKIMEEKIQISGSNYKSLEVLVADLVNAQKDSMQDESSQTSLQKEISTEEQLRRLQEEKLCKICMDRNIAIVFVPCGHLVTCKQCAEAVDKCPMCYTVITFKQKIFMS

As to `C=CCOCC1CN2[C@@H](CC[C@@H](C)[C@@H]2c2ccc(Br)cc2)C(=O)O1` (stereo not given in full), the z-score is 0.685 in [1]; -0.139 (inactive) in assay [2]; 0.824 (inactive) in assay [3]; 0.013 (inactive) in [5]; 1.14 (inactive) in [6]; 0.622 (inactive) in assay [7]. Also, the z-score in assay [8] was -0.0542 (inactive); in [9], 1.49. Further, the composite z-score was -0.959 (inactive) in assay [4] and -0.184 in assay [10].

In the case of `COC(=O)CC=C[C@@H](C)[C@@H](C=NOC[C@@H](C)[C@H](OCc1ccccc1)C(C)C)OC`, the z-score in [1] is -1.01; in [2], 0.285 (inactive); in [3] it was 0.405 (inactive); in [5] it was -0.892 (inactive); in assay [6], 0.169 (inactive); in assay [7] it was -0.213 (inactive). For the same molecule, the z-score was -0.442 (inactive) in assay [8] and -0.286 in [9]. For the same molecule, the composite z-score was 0.957 (inactive) in [4] and -0.118 in assay [10].

For `CCOC(=O)[C@H](CC(C)C)NC(=O)CCC1CC(OC(=O)NCc2ccc3c(c2)OCO3)CC2(CCCC(COC(=O)NCCc3ccc(Cl)cc3)O2)O1` (stereo not given in full), the z-score is 0.538 in assay [1]; -0.723 (inactive) in [2]; 0.984 (inactive) in [3]; -0.151 (inactive) in [5]; -0.166 (inactive) in assay [6]; 0.337 (inactive) in [7]. In addition, the z-score was -0.294 (inactive) in assay [8] and 1.13 in [9]. The composite z-score in [4] was -0.704 (inactive); in assay [10], -0.157.

In the case of `CCCNC(=O)OC[C@H]1O[C@H](CCON=C2C[C@@H](O)[C@@H](O)[C@@H]3[C@@H]4C(=O)N(CC)C(=O)[C@@H]4CC[C@@H]23)C=C[C@@H]1Oc1ccc(OC)cc1`, the z-score was -0.57 in assay [1]; 0.0913 (inactive) in assay [2]; -0.791 (inactive) in assay [3]; 0.429 (inactive) in assay [5]; -0.32 (inactive) in [6]; 0.74 (inactive) in assay [7]. The z-score was 0.658 (inactive) in [8] and -1.02 in [9]. In addition, the composite z-score in [4] is -0.384 (inactive); in [10], -0.281.

As for `COC(=O)[C@H](C)NC(=O)CCC1CC(OC(=O)NCc2cccc3ccccc23)CC2(CCCC(COC(=O)NCCOc3ccccc3)O2)O1` (stereo not given in full), the z-score is 0.311 in [1]; -0.689 (inactive) in assay [2]; 0.875 (inactive) in assay [3]; -0.458 (inactive) in assay [5]; 0.149 (inactive) in assay [6]; 0.008 (inactive) in assay [7]. The z-score was -0.693 (inactive) in assay [8] and 0.564 in [9]. The figures for the composite z-score in assay [4] and in [10] were -0.989 (inactive) and -0.275, respectively.

With `CC(=O)OC[C@H]1O[C@H](CC=NOC(C)CN2CCCCc3nc(C)c(C)cc32)C=C[C@@H]1OC(C)=O` (stereo not given in full), the z-score in assay [1] was 0.351; in [2], 0.515 (inactive); in [3], 0.535 (inactive); in [5], -0.266 (inactive); in assay [6] it was 0.575 (inactive); in assay [7], 0.132 (inactive). Moreover, the z-score is -0.269 (inactive) in assay [8] and 0.46 in assay [9]. In addition, the figures for the composite z-score in assay [4] and in assay [10] were -0.582 (inactive) and 0.23, respectively.

With `CCN1C(=O)[C@H]2[C@H]3[C@H](O)[C@H](O)CC(=NO[C@H](C)c4cn([C@H](CO)Cc5ccccc5)nn4)[C@@H]3CC[C@H]2C1=O`, the z-score in assay [1] was -0.948; in [2] it was 0.0722 (inactive); in assay [3], -1.37 (inactive); in assay [5] it was 0.359 (inactive); in assay [6], -0.141 (inactive); in assay [7], 1.44 (inactive). The z-score was 0.829 (inactive) in assay [8] and -1.46 in assay [9]. Also, the composite z-score in assay [4] was -0.613 (inactive); in [10], 0.0178.

`CC(C)=CCCC(C)=CCON=C1C[C@@H](O)[C@@H](O)[C@@H]2[C@@H]3C(=O)N(c4cccc(Oc5ccccc5)c4)C(=O)[C@@H]3CC[C@H]12`: the z-score was 1.05 in assay [1]; 0.681 (inactive) in assay [2]; 0.674 (inactive) in assay [3]; -0.0849 (inactive) in [5]; 0.668 (inactive) in assay [6]; 0.599 (inactive) in [7]. The z-score in assay [8] was 0.15 (inactive); in assay [9] it was 0.157. In addition, the composite z-score in [4] was -0.141 (inactive); in assay [10], -0.102.

As for `CC(C)=NO[C@H](C)c1cn([C@@H]2COC[C@H]2O)nn1`, the z-score was -1.51 in assay [1]; -0.0346 (inactive) in assay [2]; -0.508 (inactive) in assay [3]; 0.101 (inactive) in assay [5]; -0.683 (inactive) in [6]; 0.504 (inactive) in assay [7]. Also, the z-score in assay [8] is 0.82 (inactive); in assay [9], -0.469. The composite z-score was 0.0741 (inactive) in [4] and -0.152 in [10].

Take `O=C1C2=CC[C@H]3C(=O)N(C[C@@H]4CCCO4)C(=O)[C@H]3[C@H]2[C@H](O)[C@@H]2O[C@H]12`: the z-score in assay [1] is -0.154; in assay [2], -0.87 (inactive); in assay [3] it was -4.71 (inactive); in assay [5], -0.343 (inactive); in assay [6], -0.511 (inactive); in assay [7], 0.0929 (inactive). The z-score in assay [8] is 0.424 (inactive); in [9] it was -1.7. The results for the composite z-score in assay [4] and in assay [10] were -0.619 (inactive) and 0.204, respectively.

In the case of `CC(C)[C@H](NC(=O)OC(C)(C)C)[C@@H](O)CC(=O)C(C)(C)C`, the z-score was 0.365 in assay [1]; 0.289 (inactive) in assay [2]; -0.809 (inactive) in assay [3]; 0.593 (inactive) in assay [5]; 0.942 (inactive) in assay [6]; 0.599 (inactive) in assay [7]. The values for the z-score in assay [8] and in assay [9] were 0.311 (inactive) and -0.816, respectively. For the same molecule, the composite z-score was 0.525 (inactive) in assay [4] and -0.111 in [10].

On to `COc1ccc(O[C@H]2C=C[C@@H](c3ccccc3)O[C@@H]2CON=C(C)CCN2CCCc3nc(C)c(C)cc32)cc1`, for which the z-score in assay [1] was 0.165; in assay [2], -0.855 (inactive); in [3], -0.662 (inactive); in assay [5], 0.699 (inactive); in assay [6] it was -0.351 (inactive); in [7], -0.321 (inactive). For the same molecule, the z-score in [8] is -0.112 (inactive); in assay [9], -0.164. Besides, the values for the composite z-score in assay [4] and in assay [10] were -0.752 (inactive) and 2.22, respectively.
